Assay results from publication PMC7862700, “An all-to-all approach to the identification of sequence-specific readers for epigenetic DNA modifications on cytosine”.

Tests used:
Assay in all cases: DAPPL (digital affinity profiling via proximity ligation, sequencing); 10 mM Tris-HCl pH 7.5, 50 mM NaCl, 1 mM DTT, 4% glycerol, room temperature, 30 min; GST-TFs on glutathione beads, 16-mer random dsDNA library, 0.1% formaldehyde crosslink after washing; high values mean tight binding
[1] = biological target: T1, FLI1 (Homo sapiens, UniProt Q01543 1-452); details: protein: recombinant; tags: N-terminal GST; dsDNA, one strand shown
T1 sequence: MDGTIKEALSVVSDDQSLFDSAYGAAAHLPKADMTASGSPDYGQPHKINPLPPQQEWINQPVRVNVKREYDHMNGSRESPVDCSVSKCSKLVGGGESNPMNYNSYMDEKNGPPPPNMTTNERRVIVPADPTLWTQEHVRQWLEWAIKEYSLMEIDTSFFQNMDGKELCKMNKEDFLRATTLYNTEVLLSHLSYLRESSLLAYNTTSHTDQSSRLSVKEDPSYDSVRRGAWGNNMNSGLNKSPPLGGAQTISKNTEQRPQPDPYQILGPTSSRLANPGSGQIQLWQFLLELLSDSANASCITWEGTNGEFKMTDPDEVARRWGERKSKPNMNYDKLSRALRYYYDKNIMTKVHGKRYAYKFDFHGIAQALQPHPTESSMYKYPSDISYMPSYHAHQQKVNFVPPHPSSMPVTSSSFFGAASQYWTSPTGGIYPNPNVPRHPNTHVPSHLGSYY
Summary of the method: (§1)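 Human transcription factors were made in yeast as GST fusions, captured on glutathione beads and barcoded with DNA. With a tag-only sample included, the pool was incubated with 200 nmole of a random double-stranded 16-mer DNA library in Tris/NaCl/DTT/glycerol buffer at room temperature for 30 min, then crosslinked with 0.1% formaldehyde after washing, ligated by proximity, amplified and sequenced. For binding signal, each hexamer's read frequency for a factor is divided by its frequency for the tag-only sample.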

[2] = biological target: T2, ELK1 (Homo sapiens, UniProt P19419 1-428); details: protein: recombinant; tags: N-terminal GST; dsDNA, one strand shown
T2 sequence: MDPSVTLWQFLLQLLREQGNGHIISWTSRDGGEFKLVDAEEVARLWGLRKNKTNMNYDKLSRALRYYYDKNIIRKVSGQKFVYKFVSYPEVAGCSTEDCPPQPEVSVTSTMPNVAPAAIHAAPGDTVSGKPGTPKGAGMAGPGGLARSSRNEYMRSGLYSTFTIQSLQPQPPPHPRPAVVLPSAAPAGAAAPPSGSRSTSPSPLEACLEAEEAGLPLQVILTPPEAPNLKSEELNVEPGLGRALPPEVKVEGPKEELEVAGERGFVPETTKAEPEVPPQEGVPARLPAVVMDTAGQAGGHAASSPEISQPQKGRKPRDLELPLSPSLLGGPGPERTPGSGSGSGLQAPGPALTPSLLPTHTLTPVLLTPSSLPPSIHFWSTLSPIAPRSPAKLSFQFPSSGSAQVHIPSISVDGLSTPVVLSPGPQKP
Summary of the method: as §1

[3] = biological target: T3, GABPA (Homo sapiens, UniProt Q06546 1-454); details: protein: recombinant; tags: N-terminal GST; dsDNA, one strand shown
T3 sequence: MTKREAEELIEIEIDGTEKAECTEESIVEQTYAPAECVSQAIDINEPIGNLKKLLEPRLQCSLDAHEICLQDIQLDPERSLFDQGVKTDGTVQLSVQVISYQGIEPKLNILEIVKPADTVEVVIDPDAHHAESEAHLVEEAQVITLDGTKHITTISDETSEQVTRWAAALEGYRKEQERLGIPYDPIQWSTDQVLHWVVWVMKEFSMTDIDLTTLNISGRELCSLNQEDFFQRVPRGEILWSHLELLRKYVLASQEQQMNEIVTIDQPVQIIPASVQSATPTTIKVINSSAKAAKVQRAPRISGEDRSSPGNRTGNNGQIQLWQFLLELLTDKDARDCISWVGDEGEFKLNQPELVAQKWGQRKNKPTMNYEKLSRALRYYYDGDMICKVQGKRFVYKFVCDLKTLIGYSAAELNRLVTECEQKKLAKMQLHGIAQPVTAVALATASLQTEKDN
Summary of the method: as §1

[4] = biological target: T4, ERG (Homo sapiens, UniProt P11308 1-479); details: protein: recombinant; tags: N-terminal GST; dsDNA, one strand shown
T4 sequence: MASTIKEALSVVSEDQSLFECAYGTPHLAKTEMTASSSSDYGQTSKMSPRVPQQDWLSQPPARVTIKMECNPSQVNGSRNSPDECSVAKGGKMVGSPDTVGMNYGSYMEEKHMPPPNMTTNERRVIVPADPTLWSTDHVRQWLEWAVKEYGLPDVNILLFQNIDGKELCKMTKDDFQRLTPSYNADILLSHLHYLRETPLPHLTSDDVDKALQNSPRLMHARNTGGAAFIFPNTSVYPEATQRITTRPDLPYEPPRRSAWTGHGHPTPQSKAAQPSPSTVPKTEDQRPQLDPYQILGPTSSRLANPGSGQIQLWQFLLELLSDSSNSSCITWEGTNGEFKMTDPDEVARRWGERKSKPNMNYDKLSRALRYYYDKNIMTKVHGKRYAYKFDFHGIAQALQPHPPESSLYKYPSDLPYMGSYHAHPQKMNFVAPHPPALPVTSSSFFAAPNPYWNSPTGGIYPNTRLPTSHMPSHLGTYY
Summary of the method: as §1

[5] = biological target: ELF1 (Homo sapiens, UniProt P32519 1-619); details: protein: recombinant; tags: N-terminal GST; dsDNA, one strand shown
Chain of ELF1 (P32519 whole entry): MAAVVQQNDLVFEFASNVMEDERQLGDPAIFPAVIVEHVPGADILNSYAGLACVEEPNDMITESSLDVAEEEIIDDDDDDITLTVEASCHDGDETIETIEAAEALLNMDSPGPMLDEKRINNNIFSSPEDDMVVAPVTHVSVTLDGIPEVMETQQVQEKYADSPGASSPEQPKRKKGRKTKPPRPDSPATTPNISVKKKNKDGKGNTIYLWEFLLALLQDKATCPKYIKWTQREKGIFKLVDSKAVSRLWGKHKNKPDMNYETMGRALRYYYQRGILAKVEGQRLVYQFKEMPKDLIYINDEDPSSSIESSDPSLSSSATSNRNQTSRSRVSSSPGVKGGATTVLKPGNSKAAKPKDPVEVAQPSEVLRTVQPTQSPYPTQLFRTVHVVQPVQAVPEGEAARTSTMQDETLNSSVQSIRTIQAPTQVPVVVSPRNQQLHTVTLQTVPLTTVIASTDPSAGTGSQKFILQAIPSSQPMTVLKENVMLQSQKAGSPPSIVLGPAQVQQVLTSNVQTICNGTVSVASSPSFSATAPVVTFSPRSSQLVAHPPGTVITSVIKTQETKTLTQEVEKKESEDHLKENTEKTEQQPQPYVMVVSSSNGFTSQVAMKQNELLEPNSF
Summary of the method: as §1

[6] = biological target: T5, EHF (Homo sapiens, UniProt Q9NZC4 1-300); details: protein: recombinant; tags: N-terminal GST; dsDNA, one strand shown
T5 sequence: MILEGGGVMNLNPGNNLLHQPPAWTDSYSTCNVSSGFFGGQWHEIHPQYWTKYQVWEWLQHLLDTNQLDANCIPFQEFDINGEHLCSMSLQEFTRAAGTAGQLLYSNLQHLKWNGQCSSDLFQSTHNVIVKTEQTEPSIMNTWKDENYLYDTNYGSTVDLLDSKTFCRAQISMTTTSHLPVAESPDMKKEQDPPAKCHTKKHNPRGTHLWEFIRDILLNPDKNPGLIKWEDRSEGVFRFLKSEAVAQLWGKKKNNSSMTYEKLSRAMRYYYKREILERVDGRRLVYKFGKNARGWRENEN
Summary of the method: as §1

[7] = biological target: SPI1 (Homo sapiens, UniProt P17947 1-270); details: protein: recombinant; tags: N-terminal GST; dsDNA, one strand shown
Summary of the method: as §1

[8] = biological target: SPIB (Homo sapiens, UniProt Q01892 1-262); details: protein: recombinant; tags: N-terminal GST; dsDNA, one strand shown
Chain of SPIB (Q01892 whole entry): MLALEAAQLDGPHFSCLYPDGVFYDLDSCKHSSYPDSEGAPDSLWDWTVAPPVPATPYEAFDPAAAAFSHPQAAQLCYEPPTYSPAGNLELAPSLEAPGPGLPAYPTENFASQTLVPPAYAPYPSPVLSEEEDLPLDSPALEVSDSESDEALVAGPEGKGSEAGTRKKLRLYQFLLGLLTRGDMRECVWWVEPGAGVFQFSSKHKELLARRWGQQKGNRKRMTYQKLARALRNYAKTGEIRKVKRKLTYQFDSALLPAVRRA
Summary of the method: as §1

[9] = biological target: T6, FEV (Homo sapiens, UniProt Q99581 1-238); details: protein: recombinant; tags: N-terminal GST; dsDNA, one strand shown
T6 sequence: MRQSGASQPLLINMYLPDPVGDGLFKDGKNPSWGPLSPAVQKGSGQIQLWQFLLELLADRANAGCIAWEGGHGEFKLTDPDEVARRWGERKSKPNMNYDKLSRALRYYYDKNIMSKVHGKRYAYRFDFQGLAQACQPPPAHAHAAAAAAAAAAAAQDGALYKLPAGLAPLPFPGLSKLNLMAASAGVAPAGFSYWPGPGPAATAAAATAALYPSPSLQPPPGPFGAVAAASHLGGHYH
Summary of the method: as §1

[10] = biological target: ETV5 (Homo sapiens, UniProt P41161 1-510); details: protein: recombinant; tags: N-terminal GST; dsDNA, one strand shown
Chain of ETV5 (P41161 whole entry): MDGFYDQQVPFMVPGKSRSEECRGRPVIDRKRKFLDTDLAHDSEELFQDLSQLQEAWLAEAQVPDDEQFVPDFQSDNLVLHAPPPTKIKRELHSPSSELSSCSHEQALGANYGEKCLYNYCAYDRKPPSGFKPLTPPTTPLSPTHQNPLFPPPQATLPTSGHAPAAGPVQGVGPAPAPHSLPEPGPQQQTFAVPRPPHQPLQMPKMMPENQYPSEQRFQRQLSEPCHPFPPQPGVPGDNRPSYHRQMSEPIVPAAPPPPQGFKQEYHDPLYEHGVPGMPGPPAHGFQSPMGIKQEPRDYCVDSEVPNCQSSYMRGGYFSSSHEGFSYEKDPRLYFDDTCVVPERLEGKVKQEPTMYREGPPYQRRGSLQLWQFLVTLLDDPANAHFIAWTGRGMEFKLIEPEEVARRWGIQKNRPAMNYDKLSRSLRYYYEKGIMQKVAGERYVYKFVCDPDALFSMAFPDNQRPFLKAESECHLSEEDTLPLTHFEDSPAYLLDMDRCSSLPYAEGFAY
Summary of the method: as §1

[11] = biological target: HSF1 (Homo sapiens, UniProt Q00613 1-529); details: protein: recombinant; tags: N-terminal GST; chain copies: 3; dsDNA, one strand shown
Chain of HSF1 (Q00613 whole entry): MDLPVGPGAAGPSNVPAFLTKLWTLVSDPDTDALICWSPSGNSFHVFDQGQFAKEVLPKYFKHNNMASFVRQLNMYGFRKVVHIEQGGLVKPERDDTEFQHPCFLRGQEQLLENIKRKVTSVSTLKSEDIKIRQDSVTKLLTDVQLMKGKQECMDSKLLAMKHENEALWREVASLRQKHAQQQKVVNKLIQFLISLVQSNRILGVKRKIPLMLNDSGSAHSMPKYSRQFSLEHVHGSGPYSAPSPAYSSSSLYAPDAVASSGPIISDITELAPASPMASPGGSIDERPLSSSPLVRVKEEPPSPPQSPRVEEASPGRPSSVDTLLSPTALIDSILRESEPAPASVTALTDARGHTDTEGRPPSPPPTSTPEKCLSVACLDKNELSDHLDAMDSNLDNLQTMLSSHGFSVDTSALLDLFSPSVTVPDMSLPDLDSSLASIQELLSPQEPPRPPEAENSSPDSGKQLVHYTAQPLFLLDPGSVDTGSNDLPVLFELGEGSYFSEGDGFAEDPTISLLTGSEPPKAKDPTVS
Summary of the method: as §1

[12] = biological target: T7, SPIC (Homo sapiens, UniProt Q8N5J4 1-248); details: protein: recombinant; tags: N-terminal GST; dsDNA, one strand shown
T7 sequence: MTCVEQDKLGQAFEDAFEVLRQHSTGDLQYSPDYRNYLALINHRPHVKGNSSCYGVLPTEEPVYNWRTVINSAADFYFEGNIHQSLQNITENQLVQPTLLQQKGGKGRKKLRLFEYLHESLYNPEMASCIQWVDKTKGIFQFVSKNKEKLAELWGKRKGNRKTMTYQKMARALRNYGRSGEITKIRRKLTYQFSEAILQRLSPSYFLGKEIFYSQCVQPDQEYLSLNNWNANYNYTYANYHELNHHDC
Summary of the method: as §1

[13] = biological target: ELF4 (Homo sapiens, UniProt Q99607 1-663); details: protein: recombinant; tags: N-terminal GST; dsDNA, one strand shown
Chain of ELF4 (Q99607 whole entry): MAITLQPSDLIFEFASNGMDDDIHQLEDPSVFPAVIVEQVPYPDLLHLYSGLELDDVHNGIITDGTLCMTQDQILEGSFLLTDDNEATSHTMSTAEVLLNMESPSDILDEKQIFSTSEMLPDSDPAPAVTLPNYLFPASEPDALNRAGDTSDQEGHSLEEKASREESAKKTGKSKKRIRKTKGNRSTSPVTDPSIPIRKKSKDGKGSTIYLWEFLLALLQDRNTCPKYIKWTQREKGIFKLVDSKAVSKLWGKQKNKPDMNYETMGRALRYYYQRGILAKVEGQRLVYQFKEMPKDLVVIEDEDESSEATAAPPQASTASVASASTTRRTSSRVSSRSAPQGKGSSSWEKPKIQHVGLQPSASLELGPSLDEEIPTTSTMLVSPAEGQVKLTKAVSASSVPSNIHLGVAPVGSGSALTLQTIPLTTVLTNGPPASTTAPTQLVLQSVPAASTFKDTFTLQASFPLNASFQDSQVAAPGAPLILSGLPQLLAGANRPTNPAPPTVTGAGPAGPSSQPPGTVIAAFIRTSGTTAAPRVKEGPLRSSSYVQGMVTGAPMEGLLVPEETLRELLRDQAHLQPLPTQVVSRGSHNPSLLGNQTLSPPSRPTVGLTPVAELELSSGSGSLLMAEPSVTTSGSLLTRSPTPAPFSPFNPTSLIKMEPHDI
Summary of the method: as §1

[14] = biological target: T8, ELK4 (Homo sapiens, UniProt P28324-2 1-405); details: protein: recombinant; tags: N-terminal GST; dsDNA, one strand shown
T8 sequence: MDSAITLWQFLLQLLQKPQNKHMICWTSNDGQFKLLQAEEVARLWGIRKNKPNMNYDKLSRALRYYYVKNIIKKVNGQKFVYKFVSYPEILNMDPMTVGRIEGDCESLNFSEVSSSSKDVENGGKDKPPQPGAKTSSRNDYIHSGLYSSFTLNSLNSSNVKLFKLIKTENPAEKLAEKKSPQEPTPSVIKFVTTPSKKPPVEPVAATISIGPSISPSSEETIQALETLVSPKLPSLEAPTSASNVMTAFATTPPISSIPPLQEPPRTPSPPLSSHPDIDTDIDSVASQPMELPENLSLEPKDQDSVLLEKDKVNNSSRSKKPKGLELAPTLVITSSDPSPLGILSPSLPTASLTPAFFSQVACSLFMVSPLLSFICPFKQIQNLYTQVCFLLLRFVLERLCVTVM
Summary of the method: as §1

[15] = biological target: T9, ETV2 (Homo sapiens, UniProt O00321 1-342); details: protein: recombinant; tags: N-terminal GST; dsDNA, one strand shown
T9 sequence: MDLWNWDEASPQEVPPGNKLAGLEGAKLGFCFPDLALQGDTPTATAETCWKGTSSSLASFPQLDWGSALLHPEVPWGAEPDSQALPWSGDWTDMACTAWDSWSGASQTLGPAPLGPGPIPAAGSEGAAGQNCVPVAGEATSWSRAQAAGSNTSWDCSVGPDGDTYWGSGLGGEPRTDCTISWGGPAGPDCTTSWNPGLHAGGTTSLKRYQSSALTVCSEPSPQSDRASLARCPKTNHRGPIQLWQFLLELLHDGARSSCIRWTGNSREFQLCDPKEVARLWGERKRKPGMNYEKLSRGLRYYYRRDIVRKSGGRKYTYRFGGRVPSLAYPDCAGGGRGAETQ
Summary of the method: as §1

[16] = biological target: T10, ELF3 (Homo sapiens, UniProt P78545 1-371); details: protein: recombinant; tags: N-terminal GST; dsDNA, one strand shown
T10 sequence: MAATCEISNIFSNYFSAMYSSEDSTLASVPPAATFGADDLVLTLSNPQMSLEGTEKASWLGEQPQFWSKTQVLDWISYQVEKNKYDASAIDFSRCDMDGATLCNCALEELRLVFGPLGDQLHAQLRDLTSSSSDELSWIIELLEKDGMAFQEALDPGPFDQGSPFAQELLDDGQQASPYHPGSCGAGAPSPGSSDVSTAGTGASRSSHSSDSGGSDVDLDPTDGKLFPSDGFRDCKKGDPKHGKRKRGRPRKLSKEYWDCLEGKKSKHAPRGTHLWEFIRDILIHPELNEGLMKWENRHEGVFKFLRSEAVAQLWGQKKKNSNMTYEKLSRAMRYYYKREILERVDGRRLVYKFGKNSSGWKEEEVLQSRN
Summary of the method: as §1

[17] = biological target: CRX (Homo sapiens, UniProt O43186 1-299); details: protein: recombinant; tags: N-terminal GST; dsDNA, one strand shown
Chain of CRX (O43186 whole entry): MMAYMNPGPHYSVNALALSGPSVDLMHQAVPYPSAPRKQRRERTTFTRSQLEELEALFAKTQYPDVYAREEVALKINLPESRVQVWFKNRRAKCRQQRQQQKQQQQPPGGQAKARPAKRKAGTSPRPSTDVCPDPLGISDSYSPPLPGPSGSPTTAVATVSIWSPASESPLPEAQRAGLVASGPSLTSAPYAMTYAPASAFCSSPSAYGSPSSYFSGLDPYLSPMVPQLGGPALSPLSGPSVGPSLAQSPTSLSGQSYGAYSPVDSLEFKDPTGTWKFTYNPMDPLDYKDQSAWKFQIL
Summary of the method: as §1

[18] = biological target: ETV1 (Homo sapiens, UniProt P50549 1-477); details: protein: recombinant; tags: N-terminal GST; dsDNA, one strand shown
Chain of ETV1 (P50549 whole entry): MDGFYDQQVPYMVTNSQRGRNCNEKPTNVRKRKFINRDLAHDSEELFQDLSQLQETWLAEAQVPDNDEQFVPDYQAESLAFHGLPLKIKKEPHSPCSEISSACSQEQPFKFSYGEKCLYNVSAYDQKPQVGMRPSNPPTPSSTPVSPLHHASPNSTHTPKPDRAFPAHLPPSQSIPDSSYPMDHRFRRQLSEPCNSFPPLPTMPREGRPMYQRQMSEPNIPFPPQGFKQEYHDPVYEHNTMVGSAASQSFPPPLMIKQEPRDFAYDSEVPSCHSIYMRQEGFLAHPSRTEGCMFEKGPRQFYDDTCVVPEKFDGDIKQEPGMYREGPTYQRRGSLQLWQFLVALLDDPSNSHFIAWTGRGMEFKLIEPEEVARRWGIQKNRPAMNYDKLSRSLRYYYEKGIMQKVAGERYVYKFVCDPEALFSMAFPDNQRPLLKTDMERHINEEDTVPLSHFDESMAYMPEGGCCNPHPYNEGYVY
Summary of the method: as §1

AATCAT was tested, and the binding signal [1] was 1.13 fold enrichment (6-mer frequency, TF over GST control), the binding signal [2] was 1.12 fold enrichment (6-mer frequency, TF over GST control) and the binding signal [3] was 1.19 fold enrichment (6-mer frequency, TF over GST control). The binding signal [4] was 1.12 fold enrichment (6-mer frequency, TF over GST control), the binding signal [5] was 1.16 fold enrichment (6-mer frequency, TF over GST control) and the binding signal [6] was 1.17 fold enrichment (6-mer frequency, TF over GST control). The binding signal [7] was 1.07 fold enrichment (6-mer frequency, TF over GST control), the binding signal [8] was 1.21 fold enrichment (6-mer frequency, TF over GST control) and the binding signal [9] was 1.1 fold enrichment (6-mer frequency, TF over GST control). The binding signal [10] was 1.15 fold enrichment (6-mer frequency, TF over GST control), the binding signal [11] was 1.27 fold enrichment (6-mer frequency, TF over GST control) and the binding signal [12] was 1.14 fold enrichment (6-mer frequency, TF over GST control). The binding signal [13] was 1.06 fold enrichment (6-mer frequency, TF over GST control), the binding signal [14] was 1.12 fold enrichment (6-mer frequency, TF over GST control) and the binding signal [15] was 1.21 fold enrichment (6-mer frequency, TF over GST control). The binding signal [16] was 1.17 fold enrichment (6-mer frequency, TF over GST control), the binding signal [17] was 1.39 fold enrichment (6-mer frequency, TF over GST control) and the binding signal [18] was 1.15 fold enrichment (6-mer frequency, TF over GST control).
